Where “and” joins values, the source holds several entries; their conditions need not be identical. Equal entries are not always repeated. Records with an inconclusive call do not appear. Calls of active or inactive are those of the source. Unless noted, the call rests on the fitted dose curve; in most records, active means well fitted curve in the direction sought with a large enough effect; inconclusive means small, poorly fitted or top-dose-only effect, or another doubt; inactive means no such curve, though single readings can be large; an effect the other way counts as inactive or inconclusive.
How the values were obtained:
[1] = target: Protein phosphatase 1D (Homo sapiens) (UniProt O15297); assay: RapidFire Mass Spectrometry qHTS Assay for Modulators of WT P53-Induced Phosphatase 1 (WIP1) (AID 1347424);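 further: amount of dephosphorylated VEPPL-S-QETFS peptide product formed by WIP1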; further: potency means the concentration at half of the fitted maximal effect
Protein phosphatase 1D (Homo sapiens), sequence (O15297 whole entry, looked up): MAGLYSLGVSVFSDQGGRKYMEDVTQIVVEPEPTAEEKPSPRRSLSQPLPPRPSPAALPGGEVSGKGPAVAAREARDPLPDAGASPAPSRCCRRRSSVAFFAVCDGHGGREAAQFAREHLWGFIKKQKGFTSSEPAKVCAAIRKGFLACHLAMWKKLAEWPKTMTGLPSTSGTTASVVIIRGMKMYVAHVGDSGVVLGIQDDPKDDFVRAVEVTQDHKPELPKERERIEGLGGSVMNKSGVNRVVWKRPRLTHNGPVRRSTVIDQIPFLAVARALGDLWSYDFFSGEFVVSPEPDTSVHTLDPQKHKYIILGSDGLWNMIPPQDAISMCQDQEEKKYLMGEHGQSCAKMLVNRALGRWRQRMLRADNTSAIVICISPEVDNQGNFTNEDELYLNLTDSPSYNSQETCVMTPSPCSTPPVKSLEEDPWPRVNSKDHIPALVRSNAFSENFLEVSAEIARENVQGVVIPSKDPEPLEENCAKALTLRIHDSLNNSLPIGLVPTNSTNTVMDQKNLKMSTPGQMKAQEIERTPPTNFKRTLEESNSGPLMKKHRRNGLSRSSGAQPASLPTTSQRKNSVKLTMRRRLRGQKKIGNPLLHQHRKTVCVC
Procedure, shortened: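 10 nM WIP1 + cpd, 1 h RT; + 2 uM VEPPL-pS-QETFS, 5 min RT; stop 0.5% formic acid; labelled product standard 1 uM; RapidFire MS. Buffer 50 mM Tris pH 7.5, 30 mM MgCl2, 1 mM TCEP.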

[2] = Primary qHTS for inhibitors of La Crosse Virus (LACV) - induced cell death in SH-SY5Y cells (AID 1508616);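 further: top concentration of the series differs between compounds; higher means more rescue of cells from virus-induced death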
Procedure, shortened: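 Readout was luminescence from ATPLite 1step added after a 6-day LACV infection (0.01 MOI) of SH-SY5Y cells that had received pin-transferred compound 24 hr after seeding.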

[3] = target: Calcium and integrin-binding protein 1 (Homo sapiens) (UniProt Q99828); assay: Primary qHTS for Identification of Calcium Integrin Binding Protein 1 (CIB1) Competitor (AID 1508620); further: potency means the concentration at half of the fitted maximal effect
Calcium and integrin-binding protein 1 (Homo sapiens), sequence (Q99828 whole entry, looked up): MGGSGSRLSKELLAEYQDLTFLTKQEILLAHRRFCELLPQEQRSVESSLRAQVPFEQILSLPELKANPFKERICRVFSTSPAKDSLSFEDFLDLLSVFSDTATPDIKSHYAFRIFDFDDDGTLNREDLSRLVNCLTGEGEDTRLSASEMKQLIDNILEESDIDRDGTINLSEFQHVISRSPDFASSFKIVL
Procedure, shortened: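 CIB1-GST (1 uM final) and compound incubated 15 min at room temperature before adding FITC-alphaIIb peptide tracer (100 nM final). Competition for binding read by fluorescence polarization (ex 480, em 540) after another 15 min at room temperature.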

[4] = Primary qHTS for small molecule stabilizers of the endoplasmic reticulum resident proteome: Secreted ER Calcium Modulated Protein (SERCaMP) assay (AID 1508630)
Procedure, shortened: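 GLuc-SERCaMP-expressing SH-SY5Y cells, pretreated 16 h with compound, are challenged with thapsigargin to empty ER calcium stores; after 4 h, coelenterazine is added directly to the medium and luminescence is imaged.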

[5] = A High-Content qHTS Against Drug Library for the Identification of Small Molecules that Inhibit DYT1 Early Onset Primary Dystonia-Associated Cell Pathology (AID 1645839; calls by dose curve; further: series mostly up to about 46 µM)
Procedure, shortened: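 In this high-content image screen, delE TorsinA mislocalization in inducible Flp-In 293 cells is scored as %pathology, with cell count serving as the counterscreen. Compound exposure lasts 48 h under tetracycline induction in reduced-serum medium.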

[6] = target: Cytochrome P450 2D6 (Homo sapiens) (UniProt P10635); assay: Cytochrome P450 family 2 subfamily D member 6 (CYP2D6) small molecule antagonists: luciferase biochemical (cell-free) qHTS assay (AID 1645840; active means well fitted curve in the direction sought with a large enough effect in the repeat runs; an effect the other way counts as inactive or inconclusive; further: nearly all actives have a fitted effect of over 55% in size; further: potency means the concentration at half of the fitted maximal effect)
Cytochrome P450 2D6 (Homo sapiens), sequence (P10635 whole entry, looked up): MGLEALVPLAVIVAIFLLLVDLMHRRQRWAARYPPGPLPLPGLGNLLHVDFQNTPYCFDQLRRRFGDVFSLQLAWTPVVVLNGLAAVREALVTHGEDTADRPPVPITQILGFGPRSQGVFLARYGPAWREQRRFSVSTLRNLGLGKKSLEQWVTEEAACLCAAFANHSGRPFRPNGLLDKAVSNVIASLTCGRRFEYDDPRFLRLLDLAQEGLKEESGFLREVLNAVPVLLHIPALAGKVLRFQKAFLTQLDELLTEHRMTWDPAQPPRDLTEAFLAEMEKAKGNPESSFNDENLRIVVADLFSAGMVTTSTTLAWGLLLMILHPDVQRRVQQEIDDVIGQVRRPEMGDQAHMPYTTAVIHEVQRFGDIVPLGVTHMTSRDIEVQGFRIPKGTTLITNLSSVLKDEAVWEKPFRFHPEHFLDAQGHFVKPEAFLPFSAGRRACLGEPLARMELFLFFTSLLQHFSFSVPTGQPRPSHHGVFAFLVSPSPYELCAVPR
Procedure, shortened: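 P450-Glo luminescent screen: recombinant CYP2D6 enzyme–proluciferin substrate mix preincubated with compound 10 min at room temperature, then NADPH regeneration added for 1 h at room temperature. Detection reagent added for 20 min; luciferin light read as relative luminescence units.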

[7] = target: Cytochrome P450 2C9 (Homo sapiens) (UniProt P11712); assay: Cytochrome P450 family 2 subfamily C member 9 (CYP2C9) small molecule antagonists: luciferase biochemical (cell-free) qHTS assay (AID 1645842; active means well fitted curve in the direction sought with a large enough effect in the repeat runs; an effect the other way counts as inactive or inconclusive; further: nearly all actives have a fitted effect of over 55% in size; further: potency means the concentration at half of the fitted maximal effect)
Cytochrome P450 2C9 (Homo sapiens), sequence (P11712 whole entry, looked up): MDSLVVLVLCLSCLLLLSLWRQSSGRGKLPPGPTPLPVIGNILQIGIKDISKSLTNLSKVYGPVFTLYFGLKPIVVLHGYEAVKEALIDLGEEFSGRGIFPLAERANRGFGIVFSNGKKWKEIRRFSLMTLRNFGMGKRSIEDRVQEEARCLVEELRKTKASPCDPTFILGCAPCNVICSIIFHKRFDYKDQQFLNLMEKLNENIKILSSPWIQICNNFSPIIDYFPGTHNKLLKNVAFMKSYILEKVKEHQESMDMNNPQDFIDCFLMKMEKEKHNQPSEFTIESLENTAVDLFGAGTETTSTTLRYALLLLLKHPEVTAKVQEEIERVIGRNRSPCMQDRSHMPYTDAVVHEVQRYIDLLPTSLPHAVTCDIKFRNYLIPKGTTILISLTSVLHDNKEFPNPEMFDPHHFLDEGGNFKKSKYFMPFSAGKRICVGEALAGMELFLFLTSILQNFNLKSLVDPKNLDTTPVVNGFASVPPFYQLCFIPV
Procedure, shortened: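 Luminescence, after 20 min with luciferin detection reagent, reflected CYP2C9 turnover during a 1 h NADPH-driven reaction at 37C. Enzyme-substrate mix contained 0.4% bovine serum albumin and was preincubated with compound 10 min at room temperature.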

[8] = target: Protein phosphatase 1D (Homo sapiens) (UniProt O15297); assay: Rhodamine-PBP qHTS Assay for Modulators of WT P53-Induced Phosphatase 1 (WIP1) (AID 1347425)
Procedure, shortened: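 The read-out is the change in Rhodamine-PBP fluorescence (f1 - f0, ex 525/em 598 nm) as Pi is released, read each minute for 11 min. Final reaction: 5 nM WIP1, 10 uM phosphopeptide VEPPL-pS-QETFS, 10 uM Rh-PBP, 50 mM Tris-HCl pH 7.5, 30 mM MgCl2. Compound was preincubated with enzyme for 1 hour at room temperature.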

[9] = Confirmatory qHTS for small molecule stabilizers of the endoplasmic reticulum resident proteome: Secreted ER Calcium Modulated Protein (SERCaMP) assay (AID 1508628); further: potency means the concentration at half of the fitted maximal effect; nearly all actives have a fitted effect of over 40% in size
Procedure, shortened: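 We seeded SH-SY5Y-GLuc-SERCaMP cells, added compounds (three concentrations in the primary run, eleven up to 76.6 uM in confirmation), incubated 16 h, depleted ER calcium with thapsigargin, and read luciferase 4 h later.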

[10] = Primary qHTS for inhibitors of nuclear receptor binding SET domain protein 2 (NSD2) in an isogenic RCH-ACV NSD2 p.E1099K mutant (9B) (AID 1645876); further: nearly all actives have a fitted effect of over 70% in size; further: potency means the concentration at half of the fitted maximal effect
[11] = Primary qHTS for inhibitors of nuclear receptor binding SET domain protein 2 (NSD2) in an RCH-ACV wild type WT cells (2C) (AID 1645877); further: nearly all actives have a fitted effect of over 70% in size; further: potency means the concentration at half of the fitted maximal effect
[12] = target: Calcium and integrin-binding protein 1 (Homo sapiens) (UniProt Q99828); assay: Confirmatory qHTS for Identification of Calcium Integrin Binding Protein 1 (CIB1) Competitor (AID 1508617); further: potency means the concentration at half of the fitted maximal effect; nearly all actives have a fitted effect of over 65% in size
Procedure, shortened: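 Compounds at up to 114 uM final met 1 uM GST-tagged CIB1 for 15 min at room temperature (HEPES pH 7.4, 5 mM CaCl2). FITC-labelled alphaIIb peptide, 100 nM, added; polarization read after 15 min more.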

[13] = Counterscreen qHTS for small molecule stabilizers of the endoplasmic reticulum resident proteome: GLuc-NoTag assay (AID 1508627); further: potency means the concentration at half of the fitted maximal effect
Procedure, shortened: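 Luminescence of Gaussia luciferase secreted into the medium (coelenterazine, 0.07x final, unlysed cells) was the read-out. Human SH-SY5Y neuroblastoma cells constitutively secreting untagged GLuc received compound for 19 h, then 100 nM thapsigargin for 4 h.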

[14] = target: Rap guanine nucleotide exchange factor 3 (Homo sapiens) (UniProt O95398); assay: Confirmatory qHTS for antagonist of cAMP-regulated guanine nucleotide exchange factor 3 (EPAC1) (AID 1645880); further: potency means the concentration at half of the fitted maximal effect; nearly all actives have a fitted effect of over 55% in size
Rap guanine nucleotide exchange factor 3 (Homo sapiens), sequence (O95398 whole entry, looked up): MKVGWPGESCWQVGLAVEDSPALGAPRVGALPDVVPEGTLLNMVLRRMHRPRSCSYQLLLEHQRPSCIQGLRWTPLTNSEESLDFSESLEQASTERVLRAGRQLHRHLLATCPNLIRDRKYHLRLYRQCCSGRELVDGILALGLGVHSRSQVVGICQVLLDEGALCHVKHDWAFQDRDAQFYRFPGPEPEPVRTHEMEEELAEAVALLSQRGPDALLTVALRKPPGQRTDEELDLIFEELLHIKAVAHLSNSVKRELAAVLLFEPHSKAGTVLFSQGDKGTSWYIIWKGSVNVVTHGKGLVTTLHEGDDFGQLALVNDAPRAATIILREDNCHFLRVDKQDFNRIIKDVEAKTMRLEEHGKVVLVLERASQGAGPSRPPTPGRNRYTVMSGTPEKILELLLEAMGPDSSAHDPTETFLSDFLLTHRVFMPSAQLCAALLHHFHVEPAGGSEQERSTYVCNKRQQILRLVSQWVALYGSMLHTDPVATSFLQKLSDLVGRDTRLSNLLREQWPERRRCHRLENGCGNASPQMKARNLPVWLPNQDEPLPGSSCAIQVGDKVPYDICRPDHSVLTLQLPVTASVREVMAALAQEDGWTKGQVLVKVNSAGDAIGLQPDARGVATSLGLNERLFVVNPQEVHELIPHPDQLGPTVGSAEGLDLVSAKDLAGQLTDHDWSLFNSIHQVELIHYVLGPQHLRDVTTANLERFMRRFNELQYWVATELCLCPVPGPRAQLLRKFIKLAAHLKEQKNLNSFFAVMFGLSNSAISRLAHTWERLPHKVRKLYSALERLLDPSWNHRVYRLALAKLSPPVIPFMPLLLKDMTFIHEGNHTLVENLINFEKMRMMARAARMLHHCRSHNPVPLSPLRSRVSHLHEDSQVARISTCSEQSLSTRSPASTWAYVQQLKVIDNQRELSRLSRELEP
Procedure, shortened: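 Nucleotide exchange uses 100 nM EPAC1, 250 nM RAP1B-BODIPY-GDP and 50 uM GDP, with compounds in a concentration-titration series. After 5 min at room temperature, fluorescence (480 nm ex/540 nm em) is read every 5 min for 30 min. Data are normalized to control ATA and DMSO.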

Measured: Potency

CCN1CCCC(OC(=O)C(c2ccccc2)c2ccccc2)C1 (stereo unspecified)
inactive: [1] | [2] | [3] | [4] | [5] | [7]
active: [6] 1.38 µM

CN1CCC[C@@H]1CCO[C@](C)(c1ccccc1)c1ccc(Cl)cc1
inactive: [1] | [8]
active: [9] 15.8 µM | [10] 21.1 µM | [11] 13.3 µM

CCc1oc2ccccc2c1C(=O)c1cc(I)c(O)c(I)c1
inactive: [2] | [4]
active: [1] 3.55 µM | [12] 35.5 µM | [7] 0.347 µM

CCN(CC)CCOC(=O)C(Cc1cccc2ccccc12)CC1CCCO1 (stereo unspecified)
inactive: [1] | [2] | [3] | [5] | [7]
active: [6] 3.09 µM and 3.38 µM

O=C1OC(CN2CCOCC2)CN1/N=C/c1ccc([N+](=O)[O-])o1 (stereo unspecified)
inactive: [1] | [2] | [3] | [4] | [5] | [7]

CCN(CC)CCNc1ccc(CO)c2sc3ccccc3c(=O)c12
inactive: [1] | [2] | [3] | [4] | [7]
active: [6] 4.36 µM | [10] 2.66 µM | [11] 1.33 µM

N#C/C(=C1\SCC(c2ccccc2Cl)S1)n1ccnc1 (stereo unspecified)
inactive: [1] | [2] | [3] | [4] | [5]
active: [6] 0.275 µM | [7] 1.55 µM

COP(=O)(OC)OC(c1ccc(Cl)cc1)P(=O)(OC)OC (stereo unspecified)
not listed: [8] | [9] | [12] | [13] | [14]
inactive: all other assays above

Nc1nc(Cl)nc2c1ncn2[C@@H]1O[C@H](CO)[C@@H](O)[C@@H]1F
active: [10] 10.6 nM and 52.5 nM | [11] 8.4 nM and 37.2 nM
inactive: [1] | [2] | [3] | [4] | [6] | [7]

CCC1Nc2cc(Cl)c(S(N)(=O)=O)cc2S(=O)(=O)N1 (stereo unspecified)
not listed: [8] | [9] | [12] | [13] | [14]
inactive: all other assays above

CN1CCN(c2c(F)cc3c(=O)c(C(=O)O)cn4c3c2SCC4)CC1
inactive: [1] | [2] | [3] | [4] | [5] | [6] | [7]

CN1CCN(C2=Nc3cc(F)ccc3Cc3ccccc32)CC1
inactive: [1] | [2] | [3] | [5] | [7]
active: [13] 28.2 µM | [9] 39.8 µM | [6] 5.49 µM

O=S(c1cc(Cl)cc(Cl)c1O)c1cc(Cl)cc(Cl)c1O
inactive: [2] | [3] | [4]
active: [1] 31.6 µM

O[C@@H](c1cc(C(F)(F)F)nc2c(C(F)(F)F)cccc12)[C@H]1CCCCN1
active: [10] 7.5 µM | [11] 7.5 µM
inactive: [1] | [2] | [3] | [4]

CCCCN1C[C@H](O)[C@@H](O)[C@H](O)[C@H]1CO
not listed: [8] | [9] | [12] | [13] | [14]
inactive: all other assays above

CCC(CC)(CC(=O)Nc1cccc(/C=C/c2nc(C3CCC3)cs2)c1)C(=O)O
inactive: [1] | [2] | [3] | [4] | [6]

NC(=O)n1c(O)c(C(=O)c2cccs2)c2cc(Cl)ccc21
inactive: [1] | [2] | [3] | [4] | [10] | [11]

Oc1ccc(Cl)cc1Cc1cc(Cl)ccc1O
inactive: [2]
active: [1] 22.4 µM | [12] 44.7 µM | [3] 79.4 µM | [6] 27.5 µM | [7] 7.76 µM | [11] 18.8 µM

O=C(c1ccc(F)cc1)C1CCN(CCn2c(=S)[nH]c3ccccc3c2=O)CC1
inactive: [1] | [8] | [3] | [5]
active: [6] 0.776 µM

C[C@@]12C(=O)OC(=O)[C@]1(C)C1CCC2O1
active: [10] 2.99 µM | [11] 2.66 µM
inactive: [1] | [8] | [4] | [7]

CO[C@H]1C=CO[C@@]2(C)Oc3c(C)c(O)c4c(O)c(c(/C=N/N5CCN(C)CC5)c(O)c4c3C2=O)NC(=O)/C(C)=C\C=C[C@H](C)[C@H](O)[C@@H](C)[C@@H](O)[C@@H](C)[C@H](OC(C)=O)[C@@H]1C
inactive: [1] | [2] | [3]

CCCCCCCCCCC[C@@H](C[C@@H]1OC(=O)[C@H]1CCCCCC)OC(=O)[C@H](CC(C)C)NC=O
active: [7] 2.75 µM
inactive: [1] | [8] | [3] | [6] | [10] | [11]

Cc1ccc2c(Br)cc(Br)c(O)c2n1
inactive: [1] | [8] | [3] | [6] | [7]
active: [10] 7.5 µM | [11] 2.37 µM

CC[C@]12CCCN3CCc4c(n(c5ccccc45)C(=O)C1)[C@@H]32
inactive: [1] | [2] | [3] | [4]
active: [6] 0.0871 µM | [10] 8.41 µM and 8.17 µM | [11] 5.96 µM

Cc1cc2c(OCC(CNC(C)(C)C)OC(=O)c3ccccc3)cccc2[nH]1 (stereo unspecified)
active: [6] 0.246 µM | [7] 3.47 µM
inactive: [1] | [2] | [3] | [4] | [5] | [10] | [11]

CC1(COc2ccc(CC3SC(=O)NC3=O)cc2)CCCCC1 (stereo unspecified)
inactive: [2] | [3] | [4] | [7]
active: [14] 49.8 µM

FC1(F)C(F)(F)C(F)(F)C2(F)C(F)(F)C(F)(F)C(F)(F)C(F)(F)C2(F)C1(F)F (stereo unspecified)
inactive: [1] | [2] | [4] | [5] | [6] | [7] | [10] | [11]

O=C(O)C(Cc1cc(I)c(O)c(I)c1)c1ccccc1 (stereo unspecified)
inactive: [8] | [2] | [3] | [4] | [6] | [10]
active: [7] 15.1 µM and 11 µM
